Reference: PubChem BioAssay (NCI)
Compounds without any hit were thinned out: in the full panel of roughly 83,000, 20% have a hit.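 Method: cells in 96-well plates; compound added at one concentration; 48 h incubation; percent growth measured; values under 10 scored active.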 Calls of active or inactive are those of the source.

Columns and labels:
Assay in all cases: NCI-60 one-dose screen, 48 h (100 = growth as untreated, 0 = no growth, -100 = all killed)
Conditions in all cases: 10 µM unless noted
RPMI-8226 leukemia = tested on: RPMI-8226 leukemia
OVCAR-8 ovarian = tested on: OVCAR-8 ovarian
OVCAR-5 ovarian = tested on: OVCAR-5 ovarian
OVCAR-4 ovarian = tested on: OVCAR-4 ovarian
SK-OV-3 ovarian = tested on: SK-OV-3 ovarian
IGROV1 ovarian = tested on: IGROV1 ovarian
OVCAR-3 ovarian = tested on: OVCAR-3 ovarian
HS 578T breast = tested on: HS 578T breast
NCI/ADR-RES ovarian = tested on: NCI/ADR-RES ovarian
BT-549 breast = tested on: BT-549 breast
MDA-MB-435 melanoma = tested on: MDA-MB-435 melanoma
SW-620 colon = tested on: SW-620 colon
MCF7 breast = tested on: MCF7 breast
HCT-116 colon = tested on: HCT-116 colon
HCC-2998 colon = tested on: HCC-2998 colon
KM12 colon = tested on: KM12 colon
T-47D breast = tested on: T-47D breast

Measured: growth

C=C1c2c(C)nn(-c3ccc(N)cc3)c2N(C)C23CC1C1(C)c4c(C)nn(-c5ccc(N)cc5)c4N(C)C(C)(CC12)C3 (stereo not given)
inactive: RPMI-8226 leukemia 40.9% | OVCAR-8 ovarian 71% | OVCAR-5 ovarian 101% | OVCAR-4 ovarian 70.7% | SK-OV-3 ovarian 70.6% | IGROV1 ovarian 100% | OVCAR-3 ovarian 78.4% | HS 578T breast 90.6% | NCI/ADR-RES ovarian 78.8% | BT-549 breast 72.7% | MDA-MB-435 melanoma 70.4% | SW-620 colon 77.1% | MCF7 breast 24.8% | HCT-116 colon 33.5% | HCC-2998 colon 85.8% | KM12 colon 68.3%

CC(C)n1nc(C#Cc2cccc(O)c2)c2c(N)ncnc21
active: RPMI-8226 leukemia -46.9% | OVCAR-8 ovarian -36.4% | OVCAR-5 ovarian -43% | OVCAR-4 ovarian -15% | SK-OV-3 ovarian -62.6% | IGROV1 ovarian -68.8% | OVCAR-3 ovarian -19.6% | HS 578T breast -28.8% | NCI/ADR-RES ovarian -29.2% | BT-549 breast -65.4% | MDA-MB-435 melanoma -25.8% | SW-620 colon 0.77% | MCF7 breast 0.624% | HCT-116 colon -63.8% | HCC-2998 colon -2.82% | KM12 colon -7.5%

CCn1nc(C#Cc2c(C)ccc3c(Nc4ccc(Cl)cc4)nccc23)c2c(N)ncnc21
inactive: OVCAR-5 ovarian 25.1% | OVCAR-4 ovarian 41.5% | IGROV1 ovarian 12.5% | NCI/ADR-RES ovarian 11.6% | BT-549 breast 10.5% | SW-620 colon 25% | HCC-2998 colon 31.6% | KM12 colon 14.2%
active: RPMI-8226 leukemia 2.72% | OVCAR-8 ovarian 7.01% | SK-OV-3 ovarian -3.61% | OVCAR-3 ovarian 7% | HS 578T breast 0.71% | MDA-MB-435 melanoma -26.3% | MCF7 breast 6.61%

C=C1c2c(C)nn(-c3ccc(O)cc3)c2N(C)C23C[C@@H]1C1(C)c4c(C)nn(-c5ccc(O)cc5)c4N(C)C(C)(C[C@H]12)C3 (stereo not given in full)
inactive: OVCAR-8 ovarian 27.8% | OVCAR-5 ovarian 85.8% | OVCAR-4 ovarian 32.2% | SK-OV-3 ovarian 37.7% | IGROV1 ovarian 63.2% | OVCAR-3 ovarian 24.2% | HS 578T breast 52.4% | NCI/ADR-RES ovarian 47.4% | BT-549 breast 28.6% | MDA-MB-435 melanoma 18.7% | SW-620 colon 31.2% | HCC-2998 colon 44.9% | KM12 colon 21.2%
active: RPMI-8226 leukemia -1.11% | MCF7 breast 5.99%

Cc1c(C(=O)O[C@H]2[C@@H]3[C@H](C)CC[C@H]3[C@]3(C)O[C@@]2(C2CCCCC2)C[C@H]3OC(=O)CO)ccc2ccccc12
active: RPMI-8226 leukemia -40.7% | HS 578T breast -29.6% | NCI/ADR-RES ovarian 8.05% | MCF7 breast 3.27% | HCT-116 colon 3.42% | HCC-2998 colon 5.5%
inactive: OVCAR-8 ovarian 28.6% | OVCAR-5 ovarian 61.1% | OVCAR-4 ovarian 39.4% | SK-OV-3 ovarian 62.6% | IGROV1 ovarian 63.3% | OVCAR-3 ovarian 29.3% | BT-549 breast 33.4% | MDA-MB-435 melanoma 39% | SW-620 colon 18.7% | KM12 colon 27.9%

C=C(CNCCc1ccc(O)cc1)[C@@H]1CC[C@]2(COC3CCCCO3)CC[C@]3(C)[C@H](CC[C@@H]4[C@@]5(C)CCC(NCCO)C(C)(C)[C@@H]5CC[C@]43C)[C@@H]12 (stereo not given in full)
active: RPMI-8226 leukemia -56.8% | OVCAR-8 ovarian -85.1% | OVCAR-5 ovarian -93.1% | OVCAR-4 ovarian -91.5% | SK-OV-3 ovarian -48.9% | IGROV1 ovarian -83.9% | OVCAR-3 ovarian -94.4% | HS 578T breast -51.5% | NCI/ADR-RES ovarian -79.3% | MDA-MB-435 melanoma -89.8% | SW-620 colon -76.2% | MCF7 breast -84.3% | HCT-116 colon -95.3% | HCC-2998 colon -89.5% | KM12 colon -84.9%
inactive: BT-549 breast 41.2%

CN1CCN(C(=O)[C@@]2(C)CC[C@]3(C)CC[C@]4(C)C(=CC[C@@H]5[C@@]6(C)C/C(=C/c7ccncc7)C(=O)C(C)(C)[C@@H]6CC[C@]54C)[C@@H]3C2)CC1
inactive: RPMI-8226 leukemia 12.8% | OVCAR-8 ovarian 50.9% | OVCAR-5 ovarian 88.2% | OVCAR-4 ovarian 37.9% | SK-OV-3 ovarian 55.2% | IGROV1 ovarian 56.7% | OVCAR-3 ovarian 50.7% | HS 578T breast 54% | NCI/ADR-RES ovarian 62.1% | BT-549 breast 55.6% | MDA-MB-435 melanoma 44.6% | SW-620 colon 31.6% | MCF7 breast 23.3% | HCT-116 colon 12% | HCC-2998 colon 58.1% | KM12 colon 36.6%

COC(=O)c1ccc(CSc2nnc(-c3ccncc3)o2)cc1
inactive: RPMI-8226 leukemia 102% | OVCAR-8 ovarian 101% | OVCAR-5 ovarian 104% | OVCAR-4 ovarian 99.5% | SK-OV-3 ovarian 102% | IGROV1 ovarian 98.9% | OVCAR-3 ovarian 112% | HS 578T breast 107% | NCI/ADR-RES ovarian 104% | BT-549 breast 104% | MDA-MB-435 melanoma 106% | SW-620 colon 108% | MCF7 breast 96.6% | HCT-116 colon 97.6% | HCC-2998 colon 110% | KM12 colon 109%

COC(=O)Nc1nc2ccc(C(=O)C3CC3)cc2[nH]1
inactive: OVCAR-5 ovarian 48.9% | OVCAR-4 ovarian 44.7% | SK-OV-3 ovarian 22.7% | T-47D breast 57.1% | BT-549 breast 74.9% | SW-620 colon 20.6%
active: RPMI-8226 leukemia -19.7% | OVCAR-8 ovarian 8.29% | IGROV1 ovarian -59.4% | OVCAR-3 ovarian -61.7% | NCI/ADR-RES ovarian 9.11% | MDA-MB-435 melanoma -63.7% | MCF7 breast 4.01% | HCT-116 colon 9.29% | HCC-2998 colon -12.7% | KM12 colon -0.0812%

CC(C)n1nc(C#Cc2cccc3cc(-c4cccc(C(F)(F)F)c4)ncc23)c2c(N)ncnc21
inactive: RPMI-8226 leukemia 57.1% | OVCAR-8 ovarian 41.1% | OVCAR-5 ovarian 86.1% | OVCAR-4 ovarian 78.8% | SK-OV-3 ovarian 91% | IGROV1 ovarian 72% | OVCAR-3 ovarian 91.2% | HS 578T breast 65.2% | NCI/ADR-RES ovarian 82% | BT-549 breast 97.7% | MDA-MB-435 melanoma 67.3% | SW-620 colon 71.8% | MCF7 breast 75.7% | HCT-116 colon 31.4% | HCC-2998 colon 98.1% | KM12 colon 60.9%

C=C(C)[C@@H]1CC[C@]2(CNCCO)CC[C@]3(C)[C@H](CC[C@@H]4[C@@]5(C)CCC(N)[C@@](C)(CO)[C@@H]5CC[C@]43C)[C@@H]12 (stereo not given in full)
active: RPMI-8226 leukemia -45.1% | OVCAR-3 ovarian -43.4% | MDA-MB-435 melanoma -75.7% | SW-620 colon -60.2% | MCF7 breast -54.2% | HCT-116 colon -90.2% | HCC-2998 colon -8.22% | KM12 colon -2.9%
inactive: OVCAR-8 ovarian 10.7% | OVCAR-5 ovarian 63.8% | OVCAR-4 ovarian 46.2% | SK-OV-3 ovarian 75% | IGROV1 ovarian 61.6% | HS 578T breast 60.9% | NCI/ADR-RES ovarian 83% | BT-549 breast 68.6%

CC1=CC(=O)C(C(C)C)=CC1=Nc1cc(Br)c(O)c(Br)c1
inactive: OVCAR-8 ovarian 31.1% | OVCAR-5 ovarian 29.4% | OVCAR-4 ovarian 37.2% | SK-OV-3 ovarian 19.6% | IGROV1 ovarian 22.9% | T-47D breast 75.5% | BT-549 breast 26.4% | SW-620 colon 27.3% | MCF7 breast 23.2%
active: RPMI-8226 leukemia -8.71% | OVCAR-3 ovarian -9.25% | NCI/ADR-RES ovarian -22.9% | MDA-MB-435 melanoma -11.7% | HCT-116 colon 1.14% | HCC-2998 colon -43.5% | KM12 colon -1.83%

N#Cc1cccc(-c2nc3ccccn3c2NCCN2CCOCC2)c1
inactive: RPMI-8226 leukemia 90.4% | OVCAR-8 ovarian 90.7% | OVCAR-5 ovarian 94.4% | OVCAR-4 ovarian 30% | SK-OV-3 ovarian 86.3% | IGROV1 ovarian 97.8% | OVCAR-3 ovarian 96.9% | HS 578T breast 96.2% | NCI/ADR-RES ovarian 98.2% | MDA-MB-435 melanoma 102% | SW-620 colon 95.5% | MCF7 breast 90.4% | HCT-116 colon 89.9% | HCC-2998 colon 96.1% | KM12 colon 88.6%

C=C(C)[C@@H]1CC[C@]2(CO)CC[C@]3(C)[C@H](CC[C@@H]4[C@@]5(C)C=C(C#N)C(=O)C(C)(C)[C@@H]5CC[C@]43C)[C@@H]12
active: RPMI-8226 leukemia -20.9% | OVCAR-3 ovarian -49.2% | SW-620 colon 5.54% | MCF7 breast 1.77% | HCC-2998 colon 8.97% | KM12 colon 6.43%
inactive: OVCAR-8 ovarian 22.2% | OVCAR-5 ovarian 36.3% | OVCAR-4 ovarian 26.9% | SK-OV-3 ovarian 37.9% | IGROV1 ovarian 24.1% | HS 578T breast 29.3% | NCI/ADR-RES ovarian 13.1% | BT-549 breast 29.3% | MDA-MB-435 melanoma 17.8% | HCT-116 colon 10.5%

Cc1cc(N(CCCNc2ccnc3cc(Cl)ccc23)Cc2ccccn2)nc(N2CCCC2)n1
inactive: RPMI-8226 leukemia 48.9% | OVCAR-8 ovarian 73.4% | OVCAR-5 ovarian 87.6% | OVCAR-4 ovarian 63.1% | SK-OV-3 ovarian 102% | IGROV1 ovarian 87.5% | OVCAR-3 ovarian 88% | HS 578T breast 88.9% | NCI/ADR-RES ovarian 76.7% | BT-549 breast 91.7% | MDA-MB-435 melanoma 86.7% | SW-620 colon 70.5% | MCF7 breast 56.9% | HCT-116 colon 50.3% | HCC-2998 colon 89.2% | KM12 colon 82.8%

O=C1C(Cl)C(c2ccccc2Cl)N1n1cnnc1 (stereo not given)
inactive: RPMI-8226 leukemia 102% | OVCAR-8 ovarian 96.2% | OVCAR-5 ovarian 91.4% | OVCAR-4 ovarian 97.5% | SK-OV-3 ovarian 77.3% | IGROV1 ovarian 91.5% | OVCAR-3 ovarian 102% | HS 578T breast 87.6% | NCI/ADR-RES ovarian 106% | BT-549 breast 97.3% | MDA-MB-435 melanoma 103% | SW-620 colon 94.5% | MCF7 breast 97.4% | HCT-116 colon 96.4% | HCC-2998 colon 98.4% | KM12 colon 96.9%

Clc1cnc(Nc2ccc(OCCN3CCCC3)cc2)nc1NCc1ccco1
inactive: OVCAR-8 ovarian 20.2% | OVCAR-4 ovarian 51.6% | SK-OV-3 ovarian 57.8% | IGROV1 ovarian 15.7% | OVCAR-3 ovarian 28.8% | HS 578T breast 31.4% | NCI/ADR-RES ovarian 18.5% | BT-549 breast 45.7% | MDA-MB-435 melanoma 34.5% | HCC-2998 colon 59.1%
active: RPMI-8226 leukemia 6.95% | OVCAR-5 ovarian 8.69% | SW-620 colon 6.11% | MCF7 breast -0.965% | HCT-116 colon 7.55% | KM12 colon 4.56%

CN1CCC(=C2c3ccccc3C=Cc3ccccc32)CC1
inactive: RPMI-8226 leukemia 72.7% | OVCAR-8 ovarian 85.4% | OVCAR-5 ovarian 108% | OVCAR-4 ovarian 72.9% | SK-OV-3 ovarian 97.6% | IGROV1 ovarian 72.7% | OVCAR-3 ovarian 104% | NCI/ADR-RES ovarian 75.6% | T-47D breast 72.6% | BT-549 breast 113% | MDA-MB-435 melanoma 80.2% | SW-620 colon 81.1% | MCF7 breast 80.5% | HCT-116 colon 66.3% | HCC-2998 colon 92.5% | KM12 colon 94.4%
